Assay results: PubChem BioAssay (NCATS)
Records with an inconclusive call do not appear. Entries that show only a call come without a potency. Active and inactive are the calls of the source. Calls follow the shape of the dose curve; as a rule, active = well fitted activation curve with a large enough effect; inconclusive = small, poorly fitted or top-dose-only effect; inactive = flat fitted curve, though single readings scatter.

These molecules were tested against D(1A) dopamine receptor (Homo sapiens) (UniProt P21728) (assay: HTS Assay for Allosteric Agonists of the Human D1 Dopamine Receptor: Primary Screen for Agonists (AID 488981)). Conditions: Inducible HEK293 T-REx D1 cells, calcium-flux fluorescence, 180 s kinetic; series mostly up to 41.8 µM.
Excerpt: Dopamine receptors (DARs) are involved in the etiology and/or therapy of a number of neuropsychiatric and endocrine disorders. For instance, all receptor-based antiparkinsonian drugs work via stimulating the […] DAR subtype whereas all FDA-approved antipsychotic agents are antagonists of this receptor. […] There are three different types of allosteric modulators that we are seeking, two of which will stimulate or augment receptor signaling, allosteric agonists and potentiators, while the third, allosteric antagonists, will attenuate receptor signaling. The present primary screening assay measures compound agonism by tracking calcium flux in a […], inducible Hek293 Trex D1 cell line.
Freshly passaged cells are plated in 1536 well black, clear bottom plates at a density of 4000 cells/well in 3 ul of complete media containing 1x tetracycline inducer. After an overnight incubation at 30 C in 5% CO2, cells are loaded with 2 ul of the no wash Calcium Assay Kit (ABD Bioquest) and incubated at room temperature for 30 to 90 minutes. A 10 cycle (1 second/cycle) baseline measurement is taken and then the FDSS online 1536 pintool delivers 23 nl of compound library (as well as dopamine controls) to the plate. The plate is measured for kinetically at 1 cycle/sec for 180 seconds and is considered to be the agonist portion of the assay (eg, compounds which activate a positive calcium response during this portion are flagged as potential agonists). Following the 180 second read, 1 ul of an EC20 of dopamine is delivered by an onboard pipette head. Measurements are taken kinetically for an additional 180 seconds.
Potency is read from the fitted curve at half-maximal effect.

Chain of D(1A) dopamine receptor (Homo sapiens) (P21728 whole entry, looked up): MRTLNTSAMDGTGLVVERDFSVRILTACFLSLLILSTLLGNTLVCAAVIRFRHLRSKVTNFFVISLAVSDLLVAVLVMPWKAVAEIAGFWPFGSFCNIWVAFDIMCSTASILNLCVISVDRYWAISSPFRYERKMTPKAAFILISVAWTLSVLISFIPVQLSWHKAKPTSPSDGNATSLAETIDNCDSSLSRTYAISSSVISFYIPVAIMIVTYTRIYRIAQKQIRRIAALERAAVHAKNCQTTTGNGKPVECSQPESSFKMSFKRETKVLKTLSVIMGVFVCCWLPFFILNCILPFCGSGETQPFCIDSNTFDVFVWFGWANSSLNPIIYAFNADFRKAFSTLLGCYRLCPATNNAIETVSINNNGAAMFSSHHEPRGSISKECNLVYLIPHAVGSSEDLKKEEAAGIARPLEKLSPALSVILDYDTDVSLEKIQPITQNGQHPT

SMILES	Potency
Cc1cccc(C)c1OCC(N)C(C)C (stereo not given)	inactive
Cn1c(=O)[nH]c2ncn(C)c2c1=O	inactive
NC/C=C\C(=O)O	inactive
C=C1C[C@@]23CC[C@H]4[C@@](C)(CCC[C@@]4(C)C(=O)OC4OC(CO)C(O)C(O)C4O)[C@@H]2CC[C@]1(OC1OC(CO)C(O)C(O)C1OC1OC(CO)C(O)C(O)C1O)C3 (stereo not given in full)	inactive
CN1CCC2(CCN3CCc4c(oc5ccccc45)C3C2)N(C)C1=O (stereo not given)	inactive
N=S(=O)(O)Cc1noc2ccccc12	inactive
O=[N+]([O-])c1cccc2c(Br)[nH]nc12	inactive
CCCCOC(=O)NS(=O)(=O)c1sc(CC(C)C)cc1-c1ccc(Cn2c(CC)nc3c(C)cc(C)nc32)cc1	inactive
CCSC(=N)N	inactive
CN1CCCC1CCOC(C)(c1ccccc1)c1ccc(Cl)cc1 (stereo not given)	inactive
CCCCCCCCCCC(C)(C)C(=O)Nc1c(OC)cc(OC)cc1OC	inactive
COC(=O)C1=C(C)NC(C)=C([N+](=O)[O-])C1c1ccccc1C(F)(F)F (stereo not given)	inactive
CCN(c1nc(N)c(C(=O)N=C(N)N)nc1Cl)C(C)C	inactive
O=c1cc(O)cc(/C=C/c2ccc(O)c(O)c2)o1	inactive
Nc1nc2c(cnn2CCc2ccccc2)c2nc(-c3ccco3)nn12	inactive
Cc1nc(N=Nc2cc(S(=O)(=O)O)c3cc([N+](=O)[O-])cc(S(=O)(=O)O)c3c2)c(COP(=O)(O)O)c(C=O)c1O	inactive
C[C@](Cc1ccc(O)c(O)c1)(NN)C(=O)O	inactive
OC[C@H]1O[C@@H](n2cnc3cncnc32)[C@H](O)[C@@H]1O	inactive
Nc1ccc(CCNc2ncnc3c2ncn3C2OC(CO)C(O)C2O)cc1 (stereo not given)	inactive
c1ccc(C(NCCNC(c2ccccc2)c2ccccc2)c2ccccc2)cc1	inactive

SMILES	Potency
OCC1NCC(O)C(O)C1O (stereo not given)	inactive
C=C1C[C@@]23CC[C@H]4[C@@](C)(CCC[C@@]4(C)C(=O)O)[C@@H]2CC[C@]1(O)C3	inactive
CN(C)S(=O)(=O)c1ccc2c(c1)/C(=C/c1cc3c([nH]1)CCCC3)C(=O)N2	12.6 µM (active)
CCCC[C@@]1(C2CCCC2)Cc2cc(OCC(=O)O)c(Cl)c(Cl)c2C1=O	inactive
COc1ccccc1N1CCN(CCCCNC(=O)c2ccc3ccccc3c2)CC1	inactive
CC(=O)NCCc1c[nH]c2ccc(O)cc12	inactive
COC(=O)[C@H](NC(=O)c1cc(-c2ccccc2)nc2ccccc12)c1ccccc1	inactive
C=C1C(=O)O[C@@H]2[C@H]3O[C@]3(C)CCC=C(C)CC[C@@H]12	inactive
O=C(O)/C(=C/c1c(C(=O)O)[nH]c2cc(Cl)cc(Cl)c12)c1ccccc1	inactive
O=C(O)/C=C/c1cnc[nH]1	inactive
NCCC1CCCC(CCN)N1 (stereo not given)	inactive
CCCCS(=N)(=O)CC[C@H](N)C(=O)O (stereo not given in full)	inactive
NC(C(=O)N[C@@H]1C(=O)N2C(C(=O)O)=C(Cl)CS[C@H]12)c1ccccc1 (stereo not given in full)	inactive
Nc1ccc(-c2ccc3ccccc3n2)cc1	inactive
N=C(N)SCCN	inactive
CC(=O)/C(C)=N/O	inactive
N[C@@H](Cc1c[nH]c2ccccc12)C(=O)O	inactive
CNc1cc(NS(=O)(=O)c2ccc(N)cc2)nc(NC)n1	inactive
CSC(=N)N	inactive
NC(Cc1cccc(-c2ccccc2CP(=O)(O)O)c1)C(=O)O (stereo not given)	inactive
